Reference: PubChem BioAssay (NCATS)
Several values for one entry are separate records, joined by “and”; a condition that tells them apart may be missing. Equal values may be shown once. Inconclusive results are not listed. Entries that show only a call come without a potency. A structure can be active in one record and inactive in another. Activity calls are given as the source filed them. Calls come from the whole dose curve; as a rule, active = well fitted curve in the direction sought with a large enough effect; inconclusive = small, poorly fitted or top-dose-only effect, or another doubt; inactive = no such curve, though single readings can be large; an effect the other way counts as inactive or inconclusive.

Tests used:
[1] = P-glycoprotein substrates identified in KB-3-1 adenocarcinoma cell line, qHTS therapeutic library screen (AID 1346986); note: nearly all actives have a fitted effect of over 60% in size;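 note: potency is the fitted concentration of half-maximal effect; potency is for cytotoxicity meaning loss of cell viability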
Summary of the method: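 Resistance attributable to P-gp was assessed by comparing AC50 in KB-8-5-11 with parental KB-3-1 and by tariquidar reversal. Cells were exposed 72 h and viability read by CellTiter-Glo.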

[2] = P-glycoprotein substrates identified in KB-8-5-11 adenocarcinoma cell line, qHTS therapeutic library screen (AID 1346987); note: nearly all actives have a fitted effect of over 65% in size; note: potency is the fitted concentration of half-maximal effect
Summary of the method: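 Steps: plate 500 KB-8-5-11 cells/well in DMEM + 10% FCS (colchicine removed); pin compounds in dose-response; incubate 72 h, 37 degree C, 5% CO2; add CellTiter-Glo, 5 min; read luminescence.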

[3] = NS1 protein of Zika virus - qHTS assay to identify small molecule inhibitors in human HEK 293 cells (AID 1347053); note: series mostly up to about 46 µM; nearly all actives have a fitted effect of over 55% in size
Summary of the method: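 HEK 293 cells, seeded 20 h at 37 C, were pretreated with compound 1 h, then infected with ZIKV MR766 (MOI = 0.5) for 24 h. NS1 was read by TR-FRET with two anti-NS1 antibodies, normalized to uninfected and infected wells.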

[4] = qHTS of pediatric cancer cell lines to identify multiple opportunities for drug repurposing: Primary screen for TC32 cells (AID 1347089); note: nearly all actives have a fitted effect of over 60% in size; note: potency is the fitted concentration of half-maximal effect
Summary of the method: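 Luminescent CellTiter-Glo read-out of metabolically active TC32 cells after 48 h compound exposure. Primary: MIPE 11-point, 0.78 nM–46 µM; NPC 8-point, 0.59 nM–46 µM. Confirmatory: 11-point dilutions.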

[5] = qHTS of pediatric cancer cell lines to identify multiple opportunities for drug repurposing: Primary screen for DAOY cells (AID 1347090); note: nearly all actives have a fitted effect of over 55% in size; note: potency is the fitted concentration of half-maximal effect
Summary of the method: (§1)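 Eight- or eleven-point concentration series, 48 h treatment at 37 degrees C in growth media; readout CellTiter-Glo luminescence. Potency and efficacy were taken from the concentration-response curves.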

[6] = qHTS of pediatric cancer cell lines to identify multiple opportunities for drug repurposing: Primary screen for SJ-GBM2 cells (AID 1347091); note: potency is the fitted concentration of half-maximal effect
Summary of the method: as §1

[7] = qHTS of pediatric cancer cell lines to identify multiple opportunities for drug repurposing: Primary screen for A673 cells (AID 1347092); note: nearly all actives have a fitted effect of over 45% in size; note: potency is the fitted concentration of half-maximal effect
Summary of the method: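 A673 cells (500-1,000 cells/well in growth media) were pre-incubated 5 h at 37 degrees C, then exposed to compounds for 48 h. Viability was read as CellTiter-Glo luminescence; concentration-response curves came directly from the primary screen.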

[8] = qHTS of pediatric cancer cell lines to identify multiple opportunities for drug repurposing: Primary screen for NB-EBc1 cells (AID 1347095); note: potency is the fitted concentration of half-maximal effect
Summary of the method: (§2)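 Primary screen of approved and investigational compounds on cells in growth media at 37 degrees C, 5% CO2. MIPE set at 11-point and NPC set at 8-point dilutions; viability scored by ATP-based luminescence at 48 hours.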

[9] = qHTS of pediatric cancer cell lines to identify multiple opportunities for drug repurposing: Primary screen for U-2 OS cells (AID 1347096); note: nearly all actives have a fitted effect of over 50% in size; note: potency is the fitted concentration of half-maximal effect
Summary of the method: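 Cells (500-1,000/well) in growth media were settled 5 h at 37 degrees C, then given compounds for 48 h. Viability was read as CellTiter-Glo luminescence. Primary runs used MIPE at 11 points (0.78 nM-46 µM) and NPC at 8 points (0.59 nM-46 µM); follow-ups used 11 points.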

[10] = qHTS of pediatric cancer cell lines to identify multiple opportunities for drug repurposing: Primary screen for SK-N-MC cells (AID 1347093); note: potency is the fitted concentration of half-maximal effect
Summary of the method: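 Metabolically active cells were quantified by ATP-dependent luminescence (CellTiter-Glo, 15 min at room temperature) following 48 h treatment. Cells had been plated at 500-1,000 per well and settled for 5 h beforehand.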

[11] = qHTS of pediatric cancer cell lines to identify multiple opportunities for drug repurposing: Primary screen for SK-N-SH cells (AID 1347098); note: nearly all actives have a fitted effect of over 65% in size; note: potency is the fitted concentration of half-maximal effect
Summary of the method: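 Cells (500-1,000/well) rested 5 h, then received compounds for 48 h; metabolically active cells were measured by CellTiter-Glo luminescence. Final concentrations spanned up to 46 µM (MIPE, 11-point) or 0.59 nM-46 µM (NPC, 8-point) in primary screens, 11-point in follow-ups.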

[12] = qHTS of pediatric cancer cell lines to identify multiple opportunities for drug repurposing: Primary screen for BT-37 cells (AID 1347094); note: potency is the fitted concentration of half-maximal effect
Summary of the method: as §2

[13] = qHTS of pediatric cancer cell lines to identify multiple opportunities for drug repurposing: Primary screen for Saos-2 cells (AID 1347097); note: nearly all actives have a fitted effect of over 40% in size; note: potency is the fitted concentration of half-maximal effect
Summary of the method: as §2

SMILES	Potency [1]	Potency [2]	Potency [3]	Potency [4]	Potency [5]	Potency [6]	Potency [7]	Potency [8]	Potency [9]	Potency [10]	Potency [11]	Potency [12]	Potency [13]
CCC[C@@H](NC(=O)[C@@H]1[C@H]2CCC[C@@H]2CN1C(=O)[C@@H](NC(=O)[C@@H](NC(=O)c1cnccn1)C1CCCCC1)C(C)(C)C)C(=O)C(=O)NC1CC1	inactive	inactive	inactive	inactive	inactive	18.7 µM (active)	inactive	inactive	inactive				
CC(C)CN(C[C@H](O)[C@H](Cc1ccccc1)NC(=O)O[C@H]1CCOC1)S(=O)(=O)c1ccc(N)cc1	inactive	inactive	inactive	inactive		inactive	11.8 µM (active)	inactive	inactive				
CC(=O)O[C@]1(C(C)=O)CC[C@H]2[C@@H]3C=C(Cl)C4=CC(=O)[C@@H]5C[C@H]5[C@]4(C)[C@@H]3CC[C@@]21C	inactive	inactive	inactive	inactive	18700 nM (active)	9.35 µM (active)	0.469 µM (active)	16.6 µM (active)	inactive	7.43 µM (active)	12.1 µM (active)		
Cn1c(=O)c(-c2c(Cl)cccc2Cl)cc2cnc(Nc3cccc(C(=O)O)c3)nc21	inactive	inactive and 4.61 µM (active)	inactive	inactive	372 nM (active)	0.526 µM (active)		1.32 µM (active)		0.0935 µM (active)	inactive	inactive	0.743 µM (active)
Cc1cc(NC(=O)Nc2ccc(N(C)C)cc2)c2cc(F)cc(F)c2n1	inactive	inactive	inactive	inactive	inactive		inactive		inactive	inactive			
Cc1cc(C(C)Nc2ccccc2)c2nc(N3CCOCC3)cc(=O)n2c1 (stereo not given)	inactive	inactive	inactive	inactive			0.935 µM (active)	inactive	inactive				
Cc1ccccc1C(C(=O)NC1CCCCC1)N(C(=O)CNc1ccc(C#N)cc1)c1cccc(F)c1 (stereo not given)	inactive	inactive		inactive			inactive	23.5 µM (active)	inactive		inactive	inactive	18.7 µM (active)
Cn1c(=O)c(Oc2ccc(F)cc2F)cc2cnc(NC3CCOCC3)nc21	inactive	inactive	inactive			inactive	inactive	inactive	inactive	inactive	inactive	inactive	
COc1ccc(-c2ccc3ncc4c(c3c2)n(-c2ccc(N3CCNCC3)c(C(F)(F)F)c2)c(=O)n4C)cn1	0.0231 µM (active)	8.3 nM (active) and 184 nM (active) and 206 nM (active)		16.5 nM (active)	590 nM (active)	0.0132 µM (active)			7.43 µM (active)		0.0857 µM (active)	0.0306 µM (active)	0.418 µM (active)
CC(C)Oc1cc(Nc2nc(N[C@@H](C)c3ccc(F)cn3)ncc2Cl)[nH]n1	10.3 µM (active)	4.69 µM (active) and 8.2 µM (active)	inactive			16.6 µM (active)	9.35 µM (active)		23.5 µM (active)	4.69 µM (active)	13.6 µM (active)	27.3 µM (active)	5.26 µM (active)
O=C(O)CCC=CCC[C@@H]1[C@H](N2CCCCC2)[C@@H](O)C[C@@H]1OCc1ccc(-c2ccccc2)cc1	inactive	inactive		inactive		inactive			inactive	26.4 µM (active)			inactive
CN(C)c1nc(Cc2ccc(NC(=O)c3ccc(C(F)(F)F)cc3)cc2)nc(N(C)C)c1CC(=O)O	inactive	inactive		inactive	inactive	inactive	inactive	inactive	inactive	inactive	inactive	inactive	inactive
CCCCC(C)(C)[C@H](O)C=C[C@H]1[C@H](O)CC(=O)[C@H]1CC=CCCCC(=O)O	inactive	inactive	inactive		inactive	inactive		5.26 µM (active)	inactive	20.9 µM (active)	inactive		inactive
O=C(O)CCNc1cc(N2CCc3ccccc3CC2)nc(-c2ccccn2)n1	inactive	inactive				inactive	18.7 µM (active)	23.5 µM (active)		23.5 µM (active)			
CC(=O)NCCC(=O)N[C@@H](CCC(N)=O)C(=O)N[C@@H](CO)C(=O)N[C@@H](CCC(N)=O)C(=O)N[C@@H](CCC(N)=O)C(=O)N[C@H](C(=O)N[C@@H](Cc1ccccc1)C(=O)N[C@]1(C)CCCCCCC=CCCC[C@@](C)(C(=O)N[C@@H](CCC(N)=O)C(=O)N[C@@H](CC(N)=O)C(N)=O)NC(=O)[C@H](CC(C)C)NC(=O)[C@H](CC(C)C)NC(=O)[C@@H](CCCNC(=N)N)NC(=O)[C@H](Cc2c[nH]c3ccccc23)NC(=O)[C@H](CC(C)C)NC(=O)[C@H](CC(N)=O)NC1=O)[C@H](C)O	inactive	inactive		inactive		inactive		inactive	inactive	inactive			inactive
CC1C(=O)OC2C(O)C34C5CC(C(C)(C)C)C36C(OC(=O)C6O)OC4(C(=O)O5)C12O (stereo not given)	inactive	inactive		inactive	inactive	inactive	18.7 µM (active)	14.8 µM (active)	inactive	29.6 µM (active)			inactive
O=C(NC[C@H](O)CO)c1ccncc1Nc1ccc(I)cc1F	inactive	inactive		inactive		inactive				5.26 µM (active)			
COc1cc2nccc(Oc3ccc(NC(=O)Nc4ccc(F)cc4F)c(F)c3)c2cc1OC	7.31 µM (active)	7.31 µM (active)				2.96 µM (active)			inactive		inactive		
